Data: PMC13494018

B1: design_620_fbd04095-bef7-46a9-992d-f2cb8915922f_1144_dldesign_0_cycle1_af2pred (protein)
chain: DPARQATINALIKAAAEAAKLGDTALSQAAVEAAVALASAKTQEELDAAQKEADAVLAAAAKRKAAAAAA
B2: design_620_fbd04095-bef7-46a9-992d-f2cb8915922f_1232_dldesign_0_cycle1_af2pred (protein)
chain: SERHQQLVDFMVAAGQVALTNLAGALRTAEIVARTDPAAAVEGAKKIRELAAKTTPEDAAKMNAVADHALAAAA
B3: design_620_fbd04095-bef7-46a9-992d-f2cb8915922f_1927_dldesign_0_cycle1_af2pred (protein)
chain: AAAQAALEKMKALAEQALAEIKALSQKDQASIDQGIAVLSRTVTELMTAANQYPEVAAQYAQLAVDLLEQSSKYIRAGRARVAAKEAA
B4: design_620_fbd04095-bef7-46a9-992d-f2cb8915922f_1411_dldesign_0_cycle1_af2pred (protein)
chain: DELTKLAQEAADAAVRAMEAGRYLPLEEANALINEVIKLYQKASEAAVAGKLEEAKKYAKEAKAKAKEIEELAEKRRA
B5: design_620_fbd04095-bef7-46a9-992d-f2cb8915922f_790_dldesign_0_cycle1_af2pred (protein)
chain: AKAKELAKKAEKALKAAKEAAKLKPEEAAAKANKELGKVLEAQKKAVEAGAPQEALDKINAVATEIAKIALEAAKAA
B6: design_620_fbd04095-bef7-46a9-992d-f2cb8915922f_846_dldesign_0_cycle1_af2pred (protein)
chain: AADALAGAKAALNTIKAAETNAKKLDAAGAEAQYKLAKVALESAKVHAAKLGEEGKKIAEEAKKALAATKAVAEAKKAA
B7: design_620_fbd04095-bef7-46a9-992d-f2cb8915922f_1742_dldesign_0_cycle1_af2pred (protein)
chain: AAAVATAAAQAFLAQAEKNLAAAKAALKAGDYEAAIKHAQAAIGSAQSAKLAAQSAGDAALAAQADKVIAEAKKVLAEAEKALKEA
B8: design_620_fbd04095-bef7-46a9-992d-f2cb8915922f_1739_dldesign_0_cycle1_af2pred (protein)
chain: AEAAELLAQLQAATAAAQAAAAAGDAAAANAHLAQAVELASQIHRVGDAAQRAQANQLLAQASRAAIAANAAAAA
B9: design_620_fbd04095-bef7-46a9-992d-f2cb8915922f_1750_dldesign_0_cycle1_af2pred (protein)
chain: DPAKELARRVVEANLKQLKKLLEEAGKASTEEGKKLAKEAIEKVEKLKKEALASSAAEATALTVKAIEEASKALREIKKLK
B10: design_620_fbd04095-bef7-46a9-992d-f2cb8915922f_814_dldesign_0_cycle1_af2pred (protein)
chain: SALSIAQLAASTQAVMKRAAKEVKGELAKKIKEAAKLAATGEKAKEAAALLKEAAKEAPEELKPLVASAAKHAELLVAAS
B11: design_620_fbd04095-bef7-46a9-992d-f2cb8915922f_839_dldesign_0_cycle1_af2pred (protein)
chain: MSWSEKAAEAAIKRLKELAKKAVSEGGKYAELAAAAARNAALLSYAAGPEMAKKAIKVFKEAAKLYPELAPAMEQAIALIESLL
B12: design_620_fbd04095-bef7-46a9-992d-f2cb8915922f_1420_dldesign_0_cycle1_af2pred (protein)
chain: KQKYVNAIKANAKNLELIAEGAAQVDPALAKEAKAAAEKAKAKAEEAKKSTAEEAAALRKEVQAALAALSRALIAAAA
B13: design_620_fbd04095-bef7-46a9-992d-f2cb8915922f_1150_dldesign_0_cycle1_af2pred (protein)
chain: MRERIEKVEKEAKEAYEATKKAAAAQGEAGKIIAAAADAALKRLEEAAKKAKEALEEGDLESAEKYLKEAEAQLETIKVLKESAE
B14: design_620_fbd04095-bef7-46a9-992d-f2cb8915922f_936_dldesign_0_cycle1_af2pred (protein)
chain: LTPLEKAEAAKAKADKLYEAAQKATKAEAASLYGEAAVEYAKAAAYYLRAGDAAAAAAAQANLKTAVAKSQALVAA
B15: design_620_fbd04095-bef7-46a9-992d-f2cb8915922f_946_dldesign_0_cycle1_af2pred (protein)
chain: AAALEAARRVAYGQMVLGKMKADEGLKKAESGEDLEGGIKMAEEGLKLAKEYAEYDPVKGGAAAKEIGAKLKKMKELAKKAK
B16: design_620_fbd04095-bef7-46a9-992d-f2cb8915922f_868_dldesign_0_cycle1_af2pred (protein)
chain: MEEERREELRRKAEEYIAQAEALAAQTSPSAQLLVSNLARQARRLAEAGDYEGALEVARAALEGAQAMAAQQ
B17: design_620_fbd04095-bef7-46a9-992d-f2cb8915922f_1337_dldesign_0_cycle1_af2pred (protein)
chain: ADAATQAAIDANAAQAERALAAARADPAALPYAQAAIRNLELIAAGASPETQARGLARAEALRAALAAARAAA
B18: design_620_fbd04095-bef7-46a9-992d-f2cb8915922f_1915_dldesign_0_cycle1_af2pred (protein)
chain: NEDLKKAAELAKKAAQLAPQPEAAEVAAKAAEAAEKAVGPELGNYALALATLPPAARALGMSNLATSLEKLV
B19: design_620_fbd04095-bef7-46a9-992d-f2cb8915922f_1723_dldesign_0_cycle1_af2pred (protein)
chain: SAAAQQAAWQTYVDAAAEMSKLRREALASGDPEVKEKAIEEIKALADKAAANPAAAAAAKLAGENMTAALTES

target: CD276, Q5ZPR3
Sequence (Q5ZPR3 whole entry): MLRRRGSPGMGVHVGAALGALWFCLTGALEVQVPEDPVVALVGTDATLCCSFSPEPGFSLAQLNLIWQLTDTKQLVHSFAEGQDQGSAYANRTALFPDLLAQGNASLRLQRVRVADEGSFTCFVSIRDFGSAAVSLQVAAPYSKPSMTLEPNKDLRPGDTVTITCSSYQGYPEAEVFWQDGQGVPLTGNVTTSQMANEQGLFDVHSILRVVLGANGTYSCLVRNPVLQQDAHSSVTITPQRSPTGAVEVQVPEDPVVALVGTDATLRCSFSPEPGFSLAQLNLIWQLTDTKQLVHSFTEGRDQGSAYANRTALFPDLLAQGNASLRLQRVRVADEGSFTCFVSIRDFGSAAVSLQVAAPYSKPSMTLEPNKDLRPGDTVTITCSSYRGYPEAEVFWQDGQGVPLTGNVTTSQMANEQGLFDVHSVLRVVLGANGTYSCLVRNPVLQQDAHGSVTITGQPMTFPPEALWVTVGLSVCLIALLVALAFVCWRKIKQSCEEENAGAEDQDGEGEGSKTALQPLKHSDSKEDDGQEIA

Binding in a display sort, inactive:
B1 not found, B2 not found, B3 not found, B4 not found, B5 not found, B6 not found, B7 not found, B8 not found, B9 not found, B10 not found, B11 not found, B12 not found, B13 not found, B14 not found, B15 not found, B16 not found, B17 not found, B18 not found, B19 not found
